This note sets out measurements from ChEMBL document CHEMBL1157539, “Thousands of chemical starting points for antimalarial lead identification” (Nature, 2010).

In this assay the test system is Plasmodium falciparum. Nature of the assay: GSK_TCMDC: Inhibition of Plasmodium falciparum 3D7 in whole red blood cells, using parasite LDH activity as an index of growth. Test compounds present at 2uM. Format: functional.
`COc1ccc(C2CC(c3ccccc3)=NN2C(=O)c2ccc(Br)o2)cc1` (centres undefined): the Inhibition is 96%.

`CC1(C)N=C(N)N=C(NOCc2ccc(Cl)c(Cl)c2)N1`: the Inhibition is on record as 96%.

`Fc1cccc(COc2ccc(Nc3ncnc4sc(C#CCNC5CCCC5)cc34)cc2Cl)c1` came in with an Inhibition of 100%.

Compound `O=C(Nc1ccc(Br)cc1)N1CCC(n2c(-c3ccccc3)nc3cccnc32)CC1` showed an Inhibition of 90%.

For `COc1ccc(-c2ccc(NC(=O)c3cccc(C#N)c3)cc2)cc1CN1CCN(C)CC1.O=C(O)C(F)(F)F`, the Inhibition is 100%.

Regarding `CC1(C)NC(N)=NC(=N)N1OCc1cc(Cl)c(Cl)cc1CON1C(=N)N=C(N)NC1(C)C`, the Inhibition was 98%.

In turn, `CCCCN(CCCC)C(=O)CC(O)c1cc2c(Cl)cc(Cl)cc2c2cc(C(F)(F)F)ccc12` (centres undefined) registered an Inhibition of 92%.

With `COc1ccc(NC(=O)/C=C/c2ccccc2Cl)cc1OCCN1CCC(NCc2ccccc2)CC1`, the Inhibition was 100%.

On to `O=C(/C=C/c1ccc(Cl)c(Cl)c1)NCCCCCN1CCC(CCNC(=O)c2snnc2-c2ccccc2)CC1`, for which the Inhibition was 89%.

Turning to `COCCOc1nc(N)nc2ncc(Cc3cc(OC)ccc3OC)c(C)c12`, the Inhibition is recorded as 96%.

In turn, `CCNc1cc(C)nc(Nc2ccc(NC(=O)c3ccccc3Br)cc2)n1` had an Inhibition of 100%.

Take `CC1CCCCN1CCCNC(=O)c1cccc(-c2cc3cc(Cl)c(Cl)cc3[nH]2)c1.O=C(O)C(F)(F)F` (centres undefined): the Inhibition was found to be 94%.

`Nc1ccc(-c2ccc3ccnc(N)c3c2)cn1.O=C(O)C(F)(F)F`: the Inhibition is given as 100%.

`CC(C)c1ccc(CN2CCCCC(NC(=O)c3cc(-c4cccc(F)c4)cs3)C2)cc1.O=C(O)C(F)(F)F` (centres undefined) gave an Inhibition of 94%.
